Here are results for 63 compounds from PubChem BioAssay AID1851 (National Center for Advancing Translational Sciences (NCATS), 2009).

As a reminder, the AC50 is the midpoint of the concentration-response curve, whichever way the signal moves.

Hit rate of the full screen: of about 16,000 compounds, about 4,000 (25%) were called active. Inconclusive results (about 26%) are left out. A selection follows. A number with no mark means an inactive call. Calls come from the whole dose curve; as a rule, active = well fitted curve in the direction sought with a large enough effect; inconclusive = small, poorly fitted or top-dose-only effect, or effect the other way; inactive = no such curve, though single readings can be large or run the other way.
% is set by controls: 0 for no effect and ±100 for the full control effect.

Chain of Cytochrome P450 2C9 (Homo sapiens) (P11712 whole entry, looked up): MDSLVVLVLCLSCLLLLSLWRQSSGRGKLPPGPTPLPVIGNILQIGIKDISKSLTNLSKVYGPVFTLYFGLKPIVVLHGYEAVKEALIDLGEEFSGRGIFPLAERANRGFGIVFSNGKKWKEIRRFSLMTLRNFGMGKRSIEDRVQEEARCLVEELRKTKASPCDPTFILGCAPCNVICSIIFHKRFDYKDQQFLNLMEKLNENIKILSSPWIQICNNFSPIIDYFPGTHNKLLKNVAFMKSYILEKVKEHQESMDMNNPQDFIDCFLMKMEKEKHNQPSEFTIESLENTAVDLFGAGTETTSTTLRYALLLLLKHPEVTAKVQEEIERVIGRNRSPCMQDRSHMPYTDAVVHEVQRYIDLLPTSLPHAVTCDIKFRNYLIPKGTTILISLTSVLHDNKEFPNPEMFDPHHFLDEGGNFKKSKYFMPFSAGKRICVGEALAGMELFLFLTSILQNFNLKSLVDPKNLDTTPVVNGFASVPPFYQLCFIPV

The assay has as its target Cytochrome P450 2C9 (Homo sapiens) (UniProt P11712). In words: Cytochrome panel assay with activity outcomes. The settings on record: recombinant CYP, pro-luciferin dealkylation, luminescence, p450-cyp2c9; series mostly up to 57.1 µM; activity, negative = inhibition: at the top concentration.
In the case of `CCOC(=O)/C(C#N)=C1/SC(CC)C(=O)N1c1ccc(Br)cc1` (stereo not drawn), the concentration at half-maximal activity (AC50) is 12.6 µM (active). As to `CO[C@@H]1COC(=O)C/C=C\[C@@H](C)COC(=O)[C@H](Cc2ccccc2)NC(=O)C/C=C\[C@H]1C`, the activity, negative = inhibition was -17.6% [at 11.4 µM]. Same read-out and setting: then `COc1ccc(C(CNC(=O)c2cc(=O)[nH]c3ccccc23)N2CCCC2)cc1` (stereo not drawn), with 6.96%.

Turning to `C[N+](C)(C)c1nc(N)nc2c1ncn2[C@H]1O[C@@H](CO)[C@@H](O)[C@H]1O`, the “activity, negative = inhibition” value was 12.2% [at 11.4 µM].

For the compound `N#CC(c1ccc(Cl)cc1)(c1ncc(C(F)(F)F)cc1Cl)N1CCOCC1` (stereo not drawn), the AC50 is 10 µM (active). For `CCN(CC)Cc1c(O)ccc2c(=O)c(Oc3ccccc3OC)coc12`, the AC50 was 7.94 µM (active).

Regarding `COCCCNC(=O)C1CC(=O)N(CCc2ccc(OC)c(OC)c2)C1` (stereo not drawn), the “activity, negative = inhibition” value was -2.84%. On to `CN1CCCC2(CCN(C(=O)c3cnccn3)CC2)C1`, for which the “activity, negative = inhibition” value was 15.7%.

Turning to `Cc1ccc(C)c(-c2cc(C(=O)Nc3sc(C)c(C)c3C(N)=O)c3ccccc3n2)c1`, the half-maximal activity concentration (AC50) is 0.794 µM (active). Regarding `C(=C\c1nnc(-c2cccs2)o1)/c1ccccc1`, the AC50 is 14.1 µM (active).

Turning to `CC1Cc2ccccc2N1C(=O)CSCC(=O)O` (stereo not drawn), the “activity, negative = inhibition” value was -1.23%. In the case of `O=S1(=O)C=C(SCc2cccc(Cl)c2)Nc2ccccc21`, the AC50 is 1.58 µM (active). Take `Cc1cnnn1-c1ccc(C(=O)CCl)cc1`: the “activity, negative = inhibition” value is -4.42%.

For the compound `O=C(Cn1ccc([N+](=O)[O-])n1)NCc1cccs1`, the “activity, negative = inhibition” value is -58.8%.

In the case of `CN(C)Cc1ccccc1-c1ccc2ncnc(N(C)Cc3ccco3)c2c1`, the “activity, negative = inhibition” value was -5.32% [at 2.29 µM].

Regarding `CCOc1cc(/C=C2/C(=N)N3C=CSC3=NC2=O)ccc1OCCCOc1ccccc1C`, the AC50 is 0.631 µM (active). Still for that read-out and setting: then `CCC(NC(=O)Nc1cc(OC)c(OC)c(OC)c1)(C(F)(F)F)C(F)(F)F`, with 14.1 µM (active). With `CC(Oc1ccc(Cl)cc1)c1ccnn1S(=O)(=O)c1ccccc1` (stereo not drawn), the AC50 was 7.94 µM (active). Take `Fc1ccc(NC(=S)NCCc2ccccc2)c(F)c1F`: the half-maximal activity concentration (AC50) is 5.01 µM (active). As for `CN(CCO)Cc1ncccc1O`, the “activity, negative = inhibition” value is -2.29% [at 11.4 µM]. `Cc1nc2ccc3nc(NC(=O)c4ccc(S(=O)(=O)N5CCOCC5)cc4)sc3c2s1`: the “activity, negative = inhibition” value is -18.4%. Turning to `O=c1c(-c2cccs2)nc2cnc(Oc3cccc(Cl)c3)nc2n1C[C@H]1CCCO1`, the AC50 was 3.16 µM (active).

Turning to `O=C(c1cnccn1)N1CCC[C@@]2(CCN(C(c3ccccc3)c3ccccc3)C2)C1`, the “activity, negative = inhibition” value is -14.3%.

Regarding `Cc1nn(Cc2ccc([N+](=O)[O-])cc2)c(=O)n1-c1cccc(F)c1`, the “activity, negative = inhibition” value was -24.2%.

On to `CN1CCN(c2ncc3nc(-c4cccs4)c(=O)n(C[C@H]4CCCO4)c3n2)CC1`, for which the “activity, negative = inhibition” value is 16.1%. In the case of `O=c1oc2c(Cl)cc(Cl)cc2cc1-c1nnc(Nc2ccccc2F)s1`, the “activity, negative = inhibition” value was 25%. On to `O=C(O)CCCSc1ccccc1`, for which the activity, negative = inhibition is 14.8% [at 11.4 µM]. As for `O=[N+]([O-])c1ccccc1N=Nc1c(O)[nH]c2ccc(S(=O)(=O)O)cc12`, the activity, negative = inhibition was -11% [at 11.4 µM]. Take `CC(C)CN1CCC2(CC1)CCN(C(=O)c1ccncc1)CC2`: the “activity, negative = inhibition” value was 4.6%.

Turning to `COC(=O)[C@@]1(Cc2ccc(F)cc2)[C@H]2c3cc(C(=O)N(C)C)n(Cc4ccc(C)c(F)c4F)c3C[C@H]2CN1C(=O)c1ccccc1`, the concentration at half-maximal activity (AC50) was 25.1 µM (active). As to `CN(C)C(=O)c1ccc(-c2cncnc2Nc2ccccc2)cc1`, the activity, negative = inhibition was -3.51% [at 2.29 µM].

For the compound `O=C1CCCC2=C1C(c1ccc(OS(=O)(=O)c3ccc(Cl)cc3)cc1)C1=C(CCCC1=O)O2`, the AC50 is 7.08 µM (active). In the case of `CCCOc1ccc(C2C(=O)N(C3CCCCC3)CC(=O)N2C2CC2)cc1OC` (stereo not drawn), the AC50 is 10 µM (active). Consider `FC(F)(F)c1nnc2c(Sc3ccc(Cl)cc3)nc3ccccc3n12`, for which the “activity, negative = inhibition” value is -15.9%. Regarding `CCCCn1c(=N)n(CC(=O)c2ccco2)c2ccccc21`, the “activity, negative = inhibition” value was -8.19%.

Take `O=c1[nH]ncn2cccc12`: the “activity, negative = inhibition” value is -3.24%.

For `NC(N)=N[C@H](CCC(=O)O)C(=O)O`, the “activity, negative = inhibition” value is 18.9%. Consider `CCc1ccc(NC(=O)Cn2nc(C(F)(F)F)c3c2CCC3)cc1`, for which the “activity, negative = inhibition” value is -29%.

Regarding `Nc1ccc(N=Nc2c(S(=O)(=O)O)cc3ccccc3c2S(=O)(=O)O)cc1`, the activity, negative = inhibition was 8.14% [at 11.4 µM]. `N#Cc1cccc(-c2cc(-n3ccnc3)ncn2)c1`: the activity, negative = inhibition was -5.24% [at 2.29 µM]. Turning to `Cn1c(=O)c2c(nc(Cl)n2Cc2ccc(Cl)c(Cl)c2)n(C)c1=O`, the AC50 was 6.31 µM (active). Consider `CC(=O)Nc1ccc(N2C(=O)CSC2c2c(F)cccc2Cl)cc1` (stereo not drawn), for which the AC50 is 10 µM (active). In the case of `CCOc1cc(/C=N/NC(=O)CN2CCCCC2)ccc1OCc1ccccc1`, the “activity, negative = inhibition” value was -40.6%. Turning to `C=CC[C@@H]1C=C[C@H](O/N=C(\C)CCN2CCc3nc(CC)c(CC)cc3C2)[C@H](CO)O1`, the activity, negative = inhibition was -6.8% [at 11.4 µM].

As to `O=C(Nc1ccccc1)N1CCCC(c2nc(-c3ccc(F)cc3)no2)C1` (stereo not drawn), the AC50 is 14.1 µM (active). On to `CCOC(=O)CSC1=C(C#N)C(c2sccc2C)C(C(C)=O)=C(C)N1` (stereo not drawn), for which the AC50 was 1.78 µM (active). As for `OC[C@@H]1O[C@@H](n2cnc3c(SCc4ccccc4)ncnc32)[C@@H](O)[C@H]1O`, the “activity, negative = inhibition” value is 5.12% [at 11.4 µM]. Regarding `CCCc1ccc(Oc2cc(C)nc(N3CCOCC3)n2)cc1`, the AC50 was 25.1 µM (active). In the case of `O=c1ccnc(SCc2ccc(Cl)cc2)[nH]1`, the activity, negative = inhibition is -29.9% [at 11.4 µM].

As for `Cc1nc(Cl)c(C#N)cc1-c1ccccc1`, the AC50 was 10 µM (active). Take `Cc1cn(CC[C@H](N)C(=O)O)c(=O)[nH]c1=O`: the activity, negative = inhibition was 23.1% [at 11.4 µM]. For `COc1ccc2[nH]cc(CCNc3nc(-c4ccccc4OC)nc4ccccc34)c2c1`, the activity, negative = inhibition was -1.54% [at 2.29 µM].

For `Cc1ccc(CCN2CC(C(=O)NCCN3CCCCCC3)CC2=O)cc1` (stereo not drawn), the “activity, negative = inhibition” value is -28.6%. Turning to `Cc1nc2nc[nH]n2c(=O)c1NC(=O)CC12CC3CC(CC(C3)C1)C2`, the “activity, negative = inhibition” value was -28.9%. `C[C@@H](c1ccccc1)N1C(=O)[C@H]2[C@H]3[C@H](O)[C@H](O)C/C(=N/OCc4ccccc4)[C@H]3CC[C@@H]2C1=O`: the activity, negative = inhibition was -20.1% [at 11.4 µM]. For the compound `Cc1cccc(NC(=O)CSc2nnnn2C)n1`, the “activity, negative = inhibition” value is -12.2%.

On to `O=c1c(-c2ccc(F)cc2)nc2cnc(N3CCNCC3)nc2n1-c1ccccc1`, for which the “activity, negative = inhibition” value is -29.9%.

Take `CCOc1ccc(CC(=O)Nc2sc(Cc3ccccc3)c(C)c2C(N)=O)cc1OCC`: the “activity, negative = inhibition” value is -18.4%. With `COc1ccc(O[C@H]2C=C[C@@H](c3ccccc3)O[C@@H]2CO/N=C(\C)CCN2CCc3nc(-c4ccccc4)c(-c4ccccc4)cc3C2)cc1`, the activity, negative = inhibition is -13.6% [at 11.4 µM]. The same measure, in the same setting: as for `COc1ccccc1CNc1cc(-c2ccc(C(=O)N(C)C)cc2)ncn1`, the figure is 10% [at 2.29 µM]. For `CN=C1N[C@H](c2ccccc2)N(c2ccccc2)S1`, the “activity, negative = inhibition” value is -0.499%. With `NC(=S)Nc1ccc(Oc2ccc(NC(N)=S)cc2)cc1`, the AC50 was 7.08 µM (active).

Consider `Cc1cnc(C(=O)OCC(=O)NC(C)C)cn1`, for which the “activity, negative = inhibition” value is 0.966%.
